This note sets out measurements from paper PMC4336329 (PLoS ONE, 2015).

Hit rate of the full screen: of about 310,000 compounds, about 14,000 (4.5%) showed an effect of 50% or more. The effect is printed as a negative number. For the sample, strong results were picked, then their nearest neighbours and some compounds at random.
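Further: peak tail current of the secondary pulse compared with the same well before compound.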

human ether-à-go-go-related gene (hERG) potassium channel, sequence (Q12809 whole entry, looked up): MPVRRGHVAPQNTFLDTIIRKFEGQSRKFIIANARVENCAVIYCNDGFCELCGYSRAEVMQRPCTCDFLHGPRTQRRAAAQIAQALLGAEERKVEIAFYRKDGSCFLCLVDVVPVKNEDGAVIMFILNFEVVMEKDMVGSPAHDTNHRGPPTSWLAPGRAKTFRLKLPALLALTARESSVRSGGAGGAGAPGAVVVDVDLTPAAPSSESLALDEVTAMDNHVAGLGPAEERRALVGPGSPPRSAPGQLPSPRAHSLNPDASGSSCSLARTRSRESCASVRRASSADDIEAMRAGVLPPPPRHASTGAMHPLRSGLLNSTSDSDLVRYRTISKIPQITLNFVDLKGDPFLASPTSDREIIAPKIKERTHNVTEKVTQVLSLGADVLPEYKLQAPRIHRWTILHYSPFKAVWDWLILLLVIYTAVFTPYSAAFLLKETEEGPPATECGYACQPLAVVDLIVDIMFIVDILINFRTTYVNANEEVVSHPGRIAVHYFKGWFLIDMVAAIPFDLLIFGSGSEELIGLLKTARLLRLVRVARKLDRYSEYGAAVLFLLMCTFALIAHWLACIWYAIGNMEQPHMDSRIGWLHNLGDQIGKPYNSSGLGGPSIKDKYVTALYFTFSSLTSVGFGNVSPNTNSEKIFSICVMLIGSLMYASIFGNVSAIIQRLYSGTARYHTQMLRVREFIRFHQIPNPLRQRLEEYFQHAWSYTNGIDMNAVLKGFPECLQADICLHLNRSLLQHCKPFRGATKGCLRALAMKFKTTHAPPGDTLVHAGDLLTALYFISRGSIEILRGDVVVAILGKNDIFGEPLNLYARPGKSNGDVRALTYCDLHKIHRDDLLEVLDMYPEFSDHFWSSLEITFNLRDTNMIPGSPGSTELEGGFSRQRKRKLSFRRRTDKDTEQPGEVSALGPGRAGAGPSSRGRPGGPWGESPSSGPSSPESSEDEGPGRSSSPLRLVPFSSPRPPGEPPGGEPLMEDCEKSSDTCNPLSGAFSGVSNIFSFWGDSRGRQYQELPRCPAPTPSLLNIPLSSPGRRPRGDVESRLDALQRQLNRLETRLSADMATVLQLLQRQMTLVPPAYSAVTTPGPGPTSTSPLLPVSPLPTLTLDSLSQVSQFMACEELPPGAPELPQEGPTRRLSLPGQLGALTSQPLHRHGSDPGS

This assay concerns the target human ether-à-go-go-related gene (hERG) potassium channel (human, UniProt Q12809). Briefly: primary screen, population patch clamp on CHO cells stably expressing hERG; higher = less effect of the substance.
In the case of `COc1ccc(-c2cc(N3C(=O)Nc4ccccc4N3O)n[nH]2)cc1OC`, the “hERG current change (%, negative = inhibition) at 10uM” value came to 3.84%.

Consider `Br.COc1ccc(C(=O)CN2CCCCC2)cc1`, for which the “hERG current change (%, negative = inhibition) at 10uM” value was 7.07%.

Turning to `CC(=O)c1ccc(Nc2nc(C)cc(C)n2)cc1`, the “hERG current change (%, negative = inhibition) at 10uM” value is on record as 4.62%.

`Cn1c(SCC(=O)NC2CCCCC2)nnc1-c1ccncc1`: the “hERG current change (%, negative = inhibition) at 10uM” value is given as 13.2%.

Regarding `Cn1nc(-c2ccc(Cl)cc2)c2cc(C(=O)NC3CC3)sc21`, the “hERG current change (%, negative = inhibition) at 10uM” value is listed as -1.54%.

With `O=C(Cc1ccccc1F)NC1CCSc2ccccc21` (centres unmarked), the “hERG current change (%, negative = inhibition) at 10uM” value turned out to be -13%.

As for `COCC(C)n1c(C)cc(C(=O)CSc2nnnn2C2CCCC2)c1C` (centres unmarked), the “hERG current change (%, negative = inhibition) at 10uM” value worked out at -33.2%.

`CCN(CC)S(=O)(=O)c1cccc(C(=O)OCC(=O)Nc2ccccc2OC(F)F)c1`: the “hERG current change (%, negative = inhibition) at 10uM” value is on record as -7.37%.

In the case of `COC(=O)C1C(O)=C(C=Nc2cccc3ccccc23)C(=O)CC1(C)C` (centres unmarked), the “hERG current change (%, negative = inhibition) at 10uM” value amounted to -2.34%.

`O=C(Cc1ccc(Cl)cc1)Nc1ccc(N2CCCC2)cc1`: the “hERG current change (%, negative = inhibition) at 10uM” value is listed as 17.3%.

Turning to `Cc1[nH]c(C)c(S(=O)(=O)N2CCCCC2)c1C(=O)N1CCCCC1`, the “hERG current change (%, negative = inhibition) at 10uM” value is given as 4.27%.

On to `CC(C)(OC(=O)c1ccc(C#N)cc1)c1cc2ccccc2c(=O)o1`, for which the “hERG current change (%, negative = inhibition) at 10uM” value is reported as -73.1%.

Take `COc1cc(CN2CCN(Cc3ccccc3C(F)(F)F)CC2)cc(OC)c1OC.O=C(O)C(=O)O`: the “hERG current change (%, negative = inhibition) at 10uM” value is given as -8.28%.

As to `CCOC(=O)N1CCC(NS(=O)(=O)c2cc3c(cc2C)NC(=O)CO3)CC1`, the “hERG current change (%, negative = inhibition) at 10uM” value was found to be -7.84%.

Take `COc1ccc(NC(=O)CN(C)C(=O)c2ccc(N3CCCCCC3)c([N+](=O)[O-])c2)cc1`: the “hERG current change (%, negative = inhibition) at 10uM” value is -51.6%.

In the case of `CCOC(=O)c1c(NC(=O)CN2CCOCC2)sc2c1CCCC2=O`, the “hERG current change (%, negative = inhibition) at 10uM” value amounted to -6.33%.

For the compound `Cc1onc(-c2c(Cl)cccc2Cl)c1C(=O)N1CCN(c2ccccc2F)CC1`, the “hERG current change (%, negative = inhibition) at 10uM” value is 7.58%.

For the compound `COc1ccc(-n2nc(C(=O)NCC(=O)NCCCN3CC(C)CC(C)C3)c3ccccc3c2=O)cc1OC` (centres unmarked), the “hERG current change (%, negative = inhibition) at 10uM” value was -34%.

Regarding `CCOC(=O)C1CCN(S(=O)(=O)c2ccc3[nH]c(=O)oc3c2)CC1`, the “hERG current change (%, negative = inhibition) at 10uM” value is on record as -30.9%.

For the compound `CC1CN(c2ccc([N+](=O)[O-])cc2Cl)CCN1S(C)(=O)=O` (centres unmarked), the “hERG current change (%, negative = inhibition) at 10uM” value is reported as -47.2%.

With `CC1(C)CC(=O)C=C(Nc2ccc([N+](=O)[O-])cc2)C1`, the “hERG current change (%, negative = inhibition) at 10uM” value was -16.6%.

For the compound `COc1ccccc1NC(=O)CCCCC(=O)Nc1ccccc1OC`, the “hERG current change (%, negative = inhibition) at 10uM” value was 7.88%.

With `CCC(=O)N1CCc2cc(S(=O)(=O)CCC(=O)N3CCN(c4ccc(F)cc4)CC3)ccc21`, the “hERG current change (%, negative = inhibition) at 10uM” value is -2.82%.

In the case of `COc1cc2c(OC(C)=O)c3c(c(-c4ccc5c(c4)OCO5)c2cc1OC)C(=O)OC3`, the “hERG current change (%, negative = inhibition) at 10uM” value worked out at 15.4%.

In the case of `COc1ccc(/C=N/NC(=O)c2ccoc2C)cc1OC`, the “hERG current change (%, negative = inhibition) at 10uM” value was found to be -9.75%.

With `Nn1c(SCC(=O)N2CCN(S(=O)(=O)c3ccccc3)CC2)nnc1-c1cccs1`, the “hERG current change (%, negative = inhibition) at 10uM” value is -10.1%.

For `Cl.O=C(CCN1CCc2ccccc2C(c2ccccc2)C1)c1ccc2c(c1)OCCO2` (centres unmarked), the “hERG current change (%, negative = inhibition) at 10uM” value was -0.525%.

With `CCOC(=O)N1CCN(C(=O)Cn2nc(C)n3nc(-c4ccc(OC)cc4)cc3c2=O)CC1`, the “hERG current change (%, negative = inhibition) at 10uM” value is 13.4%.

`COc1ccc(OC)c(NC(=O)COC(=O)c2ccc(S(=O)(=O)N3CCOCC3)cc2)c1`: the “hERG current change (%, negative = inhibition) at 10uM” value is given as -15.3%.

For `COc1ccc(Cn2cc3c(-c4ccc(F)cc4)nnc-3c3cc(OC)c(OC)cc32)cc1`, the “hERG current change (%, negative = inhibition) at 10uM” value is on record as -88.2%.

Consider `O=C(NCCN1C(=O)S/C(=C\c2ccc(OC(F)F)cc2)C1=O)c1cnccn1`, for which the “hERG current change (%, negative = inhibition) at 10uM” value is reported as -57.1%.

In the case of `O=C1Nc2ccccc2S/C1=C/Nc1cccc(Cl)c1`, the “hERG current change (%, negative = inhibition) at 10uM” value was -3.01%.

With `COc1ccc(NC(=O)CN2CCN(S(=O)(=O)c3ccc(Cl)cc3)CC2)cc1`, the “hERG current change (%, negative = inhibition) at 10uM” value is reported as -79.7%.

As for `CCc1ccc(/C=N/NC(=O)c2nnn(-c3nonc3N)c2CN2CCOCC2)cc1`, the “hERG current change (%, negative = inhibition) at 10uM” value is recorded as -11.6%.

On to `O=C(CN(Cc1ccc2c(c1)OCO2)C(=O)CNS(=O)(=O)c1ccccc1)NCc1ccco1`, for which the “hERG current change (%, negative = inhibition) at 10uM” value is -22%.

`Cc1ccccc1CN1C[C@@H]2C[C@@H](c3cn[nH]c3-c3ccccc3)N3CCC[C@@]23C1=O`: the “hERG current change (%, negative = inhibition) at 10uM” value is listed as -5.95%.

For the compound `COc1ccc(Nc2nc(N3CCCCC3)nc3ccccc23)c(OC)c1`, the “hERG current change (%, negative = inhibition) at 10uM” value was -62.9%.

Take `CCN(Cc1ccccc1)S(=O)(=O)c1cc(C(=O)OC)n(C)c1`: the “hERG current change (%, negative = inhibition) at 10uM” value was -32.9%.

In the case of `NC(=O)c1cc(S(=O)(=O)N2CCCC2)ccc1OCCOc1ccccc1`, the “hERG current change (%, negative = inhibition) at 10uM” value is 2.15%.

Take `CCOc1cc(N2CCOCC2)c(OCC)cc1NC(=O)CN1C(=O)NC(CC(C)C)C1=O` (centres unmarked): the “hERG current change (%, negative = inhibition) at 10uM” value is on record as -70.4%.

Turning to `O=[N+]([O-])c1ccc(N2CCN(c3ccccc3F)CC2)c(S(=O)(=O)N2CCOCC2)c1`, the “hERG current change (%, negative = inhibition) at 10uM” value is given as -5.12%.

As for `COCc1ccc(C(=O)N2CCCC(N(C)CCc3ccc(OC)c(OC)c3)C2)s1` (centres unmarked), the “hERG current change (%, negative = inhibition) at 10uM” value is listed as -62.4%.

As for `O=C1CC(c2ccccc2)CC(O)=C1C=NCCN1CCOCC1` (centres unmarked), the “hERG current change (%, negative = inhibition) at 10uM” value was -0.797%.

Take `COc1ccc(NS(=O)(=O)c2cccc(C(=O)N3CCCC3)c2)cc1`: the “hERG current change (%, negative = inhibition) at 10uM” value is recorded as 2.23%.

On to `CCn1nc(C)c(CN2CCC(C(=O)Nc3cccc(-c4cccc(Cl)c4)c3)CC2)c1C`, for which the “hERG current change (%, negative = inhibition) at 10uM” value is listed as -65%.

For `Cc1ccc(-c2c[n+](CC(=O)Nc3c(C)cccc3C)c3n2CCC3)cc1.[Cl-]`, the “hERG current change (%, negative = inhibition) at 10uM” value came out at 14.1%.

On to `CN1CCN(/N=C/c2nc(-c3ccc(Cl)cc3)n3ccccc23)CC1`, for which the “hERG current change (%, negative = inhibition) at 10uM” value is -62.1%.

In the case of `COc1ccc(CCNC(=O)CCC(=O)N2CCN(S(=O)(=O)c3ccccc3)CC2)cc1OC`, the “hERG current change (%, negative = inhibition) at 10uM” value is 4.4%.

As for `c1ccc2sc(NC3=NCN(Cc4ccc5c(c4)OCO5)CN3)nc2c1`, the “hERG current change (%, negative = inhibition) at 10uM” value is listed as 4.28%.

Regarding `CCOc1ccc(NC(=O)CN(C)CC(=O)NC(C)c2ccccc2)cc1OCC` (centres unmarked), the “hERG current change (%, negative = inhibition) at 10uM” value stood at 6.58%.

Take `Cc1cc(NC(=O)C2COc3ccccc3O2)no1` (centres unmarked): the “hERG current change (%, negative = inhibition) at 10uM” value is reported as -0.48%.

For `COc1ccc(NC(=O)CSc2nnc3ccc(-c4ccncc4)nn23)cc1`, the “hERG current change (%, negative = inhibition) at 10uM” value is on record as -30.9%.

On to `CCCCc1nc(N2CCNCC2)c(C#N)c2c1CSC(C)(C)C2`, for which the “hERG current change (%, negative = inhibition) at 10uM” value was -64.7%.

In the case of `COC(=O)CSc1nnc(-c2ccccn2)n1Cc1ccco1`, the “hERG current change (%, negative = inhibition) at 10uM” value worked out at -13.8%.

Turning to `CN(Cc1ccccc1)C(=O)c1ccc(NC(=O)Cc2cccc(NC(=O)C3CCN(C(=O)C4CCCCC4)CC3)c2)cc1`, the “hERG current change (%, negative = inhibition) at 10uM” value was 8.47%.

`CCN(CC)c1ccc(CNc2nc3ccccc3n2CC)cc1`: the “hERG current change (%, negative = inhibition) at 10uM” value was -23.5%.
